# Laboratory results reported in PubChem BioAssay (EPA / NIEHS).
# “And” between values parts separate entries of the source, which are not always exact repeats. Identical values can stand only once. The source made the active and inactive calls. The calls were made as follows: active = hit-call score of the fitted dose curve at least 0.9, where 1 is the maximum; inactive = score below 0.9.
# Test: CCTE_Shafer_MEA_acute_cross_correlation_HWHM: CCTE's Neural Acute Assay for Cross Correlation at Half Width at Half Maximum, Shafer Lab (AID 2284026)
# Procedure: CCTE_Shafer_MEA_acute assay is conducted using Axion Biosystems 48 well microelectrode array (MEA) plates and Maestro recording system. Each well of the MEA plate contains a grid of 16 microelectrodes embedded in the culture surface. Electrically active cells, such as neurons, can be cultured over the electrodes, and electrical activity in these cells can be recorded extracellularly. The spontaneous firing of neurons is captured from each electrode on a microsecond timescale providing both temporally and spatially precise data. […] The CCTE_Shafer_MEA_acute assay uses primary cultures of rat cortical neurons. As these cultures mature over time, neural networks develop functional activity and form cohesive networks in which electrical activity can be highly coordinated. Baseline 40-minute recordings are made on days post-plating 13 or 15, followed by a secondary 40-minute recording after chemical exposure.CCTE_Shafer_MEA_acute_cross_correlation_HWHM is a component of the CCTE_Shafer_MEA_acute assay. It measures the distance along the x-axis (phase lag) from the left half maximum height to the center of the cross-correlogram of action potential firing during a recording in a microelectrode array (MEA) using Axion Biosystems Maestro 768 channel amplifier with the AxIS adaptive spike detector. Smaller values indicate a narrower correlogram (greater synchrony). The recordings before and after chemical treatment are used to calculate a percent change in the half width at half maximum of the cross-correlogram in each well.Data from the assay component CCTE_Shafer_MEA_acute_cross_correlation_HWHM was analyzed into 1 assay endpoint. This assay endpoint, CCTE_Shafer_MEA_acute_cross_correlation_HWHM, was analyzed in the negative analysis fitting direction relative to DMSO as the negative control and baseline of activity. Using a type of functional reporter, gain or loss-of-signal activity can be used to understand electrical activity.
# Spontaneous activity in the cortical cultures was recorded using an Axion Biosystems Maestro 768 channel amplifier and Axion Integrated Studios (AxIS) v1.8 (or later) software. The amplifier recorded from all channels simultaneously (gain = 1200 x; sampling rate = 12.5 kHz/channel): raw signals were filtered with a Butterworth band-pass filter (300-5000 Hz), which filters out slower local field potentials leaving only fast potentials, i.e., "spikes", arising from extracellular currents associated with action potentials (Pine 2006; Wheeler and Nam 2011). On-line spike detection of filtered signals was conducted with the AxIS adaptive spike detector, using a threshold of 8x the root mean squared (rms) noise on each channel. Any electrodes with rms noise levels greater than 5 uV were grounded (e.g., no data were recorded). Once grounded, an electrode was grounded for the duration of the experiment. All recordings were conducted at 37 C. Wells were deemed usable if on the day of the exposure >/= 10 electrodes were active (defined as >/= 5 spikes/min). On DIV 13 or 15, a minimum of three wells from one cortical culture preparation were treated with each compound (0.03-40 uM). Prior to recording baseline activity, each mwMEA plate was placed in the Maestro at 37 C and allowed to sit for 20 min while firing rates stabilized. Baseline activity (40 min) was recorded before the addition of each compound. An additional 40 min of spontaneous activity was recorded in the presence of each compound. Changes in network parameters relative to baseline were assessed following compound treatment.
Structure (SMILES),outcome,AC50
CC(=NC#N)N(C)Cc1ccc(Cl)nc1,inactive,–
C[Si](Cn1cncn1)(c1ccc(F)cc1)c1ccc(F)cc1,–,34.5 µM (active)
CN(C)NC(=O)CCC(=O)O,inactive,–
CCOC(=O)CC(SP(=O)(OC)OC)C(=O)OCC (stereo not drawn),inactive,–
FC(F)C(F)(F)OCC(Cn1cncn1)c1ccc(Cl)cc1Cl (stereo not drawn),–,23.8 µM (active)
C=C(C)[C@H]1Cc2c(ccc3c2O[C@@H]2COc4cc(OC)c(OC)cc4[C@@H]2C3=O)O1,–,30.7 µM (active)
CC[C@H](C)[C@H]1O[C@]2(C=C[C@@H]1C)C[C@@H]1C[C@@H](C/C=C(\C)[C@@H](O[C@H]3C[C@H](OC)[C@@H](O[C@H]4C[C@H](OC)[C@@H](NC)[C@H](C)O4)[C@H](C)O3)[C@@H](C)/C=C/C=C3\CO[C@@H]4[C@H](O)C(C)=C[C@@H](C(=O)O1)[C@]34O)O2,–,25.5 nM (active) and 47.5 nM (active)
O=[N+]([O-])c1cc(C(F)(F)F)c(Cl)c([N+](=O)[O-])c1Nc1ncc(C(F)(F)F)cc1Cl,–,5.3 µM (active)
COc1cc(OC)nc(Sc2cccc(Cl)c2C(=O)O)n1,inactive,–
Cc1ccn2nc(S(=O)(=O)Nc3c(F)cccc3F)nc2n1,inactive,–
O=C(O)c1cc(Oc2ccc(C(F)(F)F)cc2Cl)ccc1[N+](=O)[O-],inactive,–
CC(C)N(C(=O)SCC(Cl)=C(Cl)Cl)C(C)C,–,20 µM (active) and 15 µM (active)
CCc1cccc(C)c1N(C(=O)CCl)C(C)COC (stereo not drawn),–,26.9 µM (active)
CCOP(=S)(OCC)Oc1ccc2c(C)c(Cl)c(=O)oc2c1,–,2.38 µM (active)
CSC1=N[C@@](C)(c2ccccc2)C(=O)N1Nc1ccccc1,–,29.8 µM (active) and 18.1 µM (active)
Nc1c(Cl)cc([N+](=O)[O-])cc1Cl,inactive,–
CN1COCN(Cc2cnc(Cl)s2)C1=N[N+](=O)[O-],inactive,–

Structure (SMILES),outcome,AC50
N#CSCSC#N,inactive,–
CCOP(=S)(OCC)SCCSCC,–,8.93 µM (active)
CCCOCC(=Nc1ccc(Cl)cc1C(F)(F)F)n1ccnc1,–,1.6 µM (active)
C#CCC1=C(C)C(OC(=O)C2C(C=C(C)C)C2(C)C)CC1=O (stereo not drawn),inactive,–
CC(C)=CC1C(C(=O)OCN2C(=O)C3=C(CCCC3)C2=O)C1(C)C (stereo not drawn),–,28.6 µM (active)
CON=C(C(=O)OC)c1ccccc1CON=C(C)c1cccc(C(F)(F)F)c1,–,0.278 µM (active)
CNC(=O)ON=C(SC)C(=O)N(C)C,inactive,–
CCc1cnc(C2=NC(C)(C(C)C)C(=O)N2)c(C(=O)O)c1 (stereo not drawn),inactive,–
CN(C)[C@@H]1C(=O)C(C(N)=O)=C(O)[C@@]2(O)C(=O)C3=C(O)c4c(O)cccc4[C@@](C)(O)[C@H]3[C@H](O)[C@@H]12,inactive,–
CC(COc1ccc(Oc2ccccc2)cc1)Oc1ccccn1 (stereo not drawn),–,8.8 µM (active)
CCOP(=S)(Oc1cnc(C(C)(C)C)nc1)OC(C)C (stereo not drawn),–,26.9 µM (active)
C[N+]1(C)CCCCC1,inactive,–
CC1=NNC(=O)N(/N=C/c2cccnc2)C1,inactive,–
COP(=O)(OC)C(O)C(Cl)(Cl)Cl (stereo not drawn),–,15 µM (active)
COP(=O)(NC(C)=O)SC (stereo not drawn),inactive,–
CC(C)[C@H](C(=O)O[C@H](C#N)c1cccc(Oc2ccccc2)c1)c1ccc(Cl)cc1,–,4.36 µM (active)
